In the library only some 7.3% were active in any assay of this set; here they are far more common.
HCV inh = qHTS Assay for Inhibitors of Hepatitis C Virus (HCV). Potency, µM (doses to about 41.8 µM), without a hit: at the top dose activity change, negative = inhibition, hits mostly inhibitors. 3.4% of 340,000 active. Huh7.5.1 HCVcc-Cre infection, luciferase reporter, 44 h. AID 651820, 2012; active = well fitted inhibition curve with a large enough effect; inconclusive = small, poorly fitted or top-dose-only effect, or another doubt; inactive = no such curve, though single readings can be large or run the other way; note: potency is the fitted concentration of half-maximal effect
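A cell-based infection assay in which seeded cells (1,000 per well) receive test compound after 4 h, are inoculated with HCVcc-Cre at approximately 0.5 moi, and are incubated 44 h before luminescence detection.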
VACV mCherry inh = qHTS for Stage-Specific Inhibitors of Vaccinia Orthopoxvirus: mCherry Reporter Primary qHTS; Potency, µM (doses to about 36.5 µM), without a hit: at the top dose activity change, negative = inhibition, actives largely listed as inhibitors; 0.63% of 310,000 active; Vaccinia virus mCherry reporter infection, fluorescence; calls by dose curve; tested in A549 cells; note: potency is the fitted concentration of half-maximal effect; nearly all actives have a fitted effect of over 35% in size
HCMV inh = qHTS Assay for inhibitors of the human cytomegalovirus (HCMV); HFF cells, HCMV-luciferase reporter, 72 h; hits give low values; activity change, negative = inhibition, % at 57.5 µM; 4.5% of 410,000 active; AID 1259415, 2018; in the data active = activity change below about -60%; inconclusive = no clear call, values can overlap the other calls; inactive = above about -39%
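Screen run at 2 compound doses on HFFs infected with reporter HCMV, MOI 1 PFU/cell. Luciferase activity from cell lysates at 72 h post infection gave inhibition relative to buffer-only and Salinomycin wells.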
VACV Venus inh = qHTS for Stage-Specific Inhibitors of Vaccinia Orthopoxvirus: Venus Reporter Primary qHTS | Vaccinia virus Venus reporter expression, fluorescence | Potency, µM (top dose mostly 36.5 µM), for the others: at the top dose activity change, negative = inhibition, actives largely listed as inhibitors | 0.46% of 330,000 active | AID 720580, 2013; calls by dose curve; tested in A549 cells; note: potency is the fitted concentration of half-maximal effect; nearly all actives have a fitted effect of over 30% in size
FMDV inh = High Throughput Screening for Foot and Mouth Disease Virus Antivirals. AID 1159524, 2015. 1.2% of 410,000 active. FMDV antiviral cell-based qHTS. Potency, µM (top dose mostly 57.9 µM), inactives show at the highest dose activity change, negative = inhibition, actives largely listed as inhibitors; calls by dose curve; tested in HEK293T cells; note: read-out not given here; potency is the fitted concentration of half-maximal effect; nearly all actives have a fitted effect of over 45% in size
* marks the source's active call; other numbers are inactive results; i = inactive; ? = inconclusive; . = no result shown; [ ] = remark or other dose. % is set by controls: 0 for no effect and ±100 for the full control effect.

SMILES | HCV inh | VACV mCherry inh | HCMV inh | VACV Venus inh | FMDV inh
CCCCNc1nc(N)nc(-c2cc(Cl)ccc2O)n1 | ? | ? | -29 | 20µM* | 44%
Cc1nn(-c2ccccc2)c(N)c1Sc1cccc([N+](=O)[O-])c1 | ? | . | -76* | . | ?
CNc1nc2cnc(Nc3cccc(F)c3)cc2n1CCOC | . | . | 15 | . | .
Cc1cc(NCCN2CCCCC2)n2c(nc3ccccc32)c1C#N | 7.1µM* | . | . | . | .
COc1ccc(C(=O)C(=O)N2CCC(c3ccccc3)CC2)cn1 | . | 0% | 2 | -4% | 5%
Cc1ccc(C)c(C(Nc2ccccc2)c2ccc3ccc(C)nc3c2O)c1 (configuration not stated) | . | 7.9µM* | 15 | ? | 6%
CCOC(=O)C(C)Sc1nc2c(c(=O)[nH]c(=O)n2C)n1Cc1ccc(Cl)cc1 (configuration not stated) | 2.8µM* | i | 43 | -6% | ?
CC(C)(C)c1ccc(-c2noc(CCC(=O)NCc3ccco3)n2)cc1 | ? | 0% | -81* | ? | -8%
COc1cc(-c2c(-c3cc(OC)c(OC)c(OC)c3)noc2C)ccc1F | ? | -7% | -94* | ? | -23%
CCC(=O)Nc1cccc(-c2nc3ccccc3o2)c1 | ? | -27% | 97 | -13% | 10%
CN(C)c1cc(-c2cccc(NS(C)(=O)=O)c2)ncn1 | . | . | . | . | 0%
O=c1[nH]c(CSc2ncccn2)nc2c1cnn2-c1ccccc1 | -9% | -18% | 62 | -5% | -14%
Cn1ncc(Cl)c1C(=O)NC(=S)Nc1sc2c(c1C#N)CCCCC2 | -5% | -15% | -60* | -3% | -1%
COc1ccccc1CNc1ccc2c(c1)OC[C@H](CC(C)C)NS2(=O)=O | . | . | -28 | . | .
O=C1CCCC2[C@@H]3CCC[N@+]4([O-])CCC[C@H](CN12)C34 (some centres not stated) | . | . | . | . | 0%
CCN(CC)C(=O)c1ccc2c3c(cccc13)C(=O)N(CCc1ccc(OC)c(OC)c1)C2=O | ? | ? | . | ? | 32µM*
COc1ccc(/C=C/C(=O)c2ccccc2)cc1COc1ccccc1F | ? | . | -8 | . | 20µM*
O=C(NC1CCCCCC1)c1ccc2c(c1)sc1nc(-c3ccc(F)cc3)cn12 | . | ? | . | -25% | 31%
CCC(C)(C)c1ccc(OCCCC[n+]2ccccc2)c(C(C)(C)CC)c1 | ? | . | -98* | . | 32µM*
Cc1ccc(C)c(N2CCN(C(=S)Nc3ccc4nc(N5CCN(C)CC5)cc(C)c4c3)CC2)c1 | 2.5µM* | . | ? | . | ?
Cc1cc(N/N=C/c2ccc(Cl)cc2)nc(NCc2ccccc2)n1 | 35µM* | ? | -13 | -11% | -14%
CCCN(CCC)c1nc2ccccc2n2c(C)nnc12 | 3.2µM* | -13% | -21 | -24% | -24%
O=C(CSc1nc2c([nH]c3ccccc32)c(=O)n1-c1cccc(Cl)c1)N1CCc2ccccc21 | . | 6% | 33 | -2% | -18%
Cc1nn(CC(=O)O)c(C)c1Cl | 4% | i | 4 | -8% | .
COc1ccc(N2CCc3c(C)nc4c(OC)cc(OC)cc4c32)cc1 | 13µM* | ? | -108* | ? | ?
SMILES | HCV inh | VACV mCherry inh | HCMV inh | VACV Venus inh | FMDV inh
CCOc1ccc(C(=O)Nc2ccc(-c3nc4cc(CC)ccc4o3)cc2)cc1 | . | ? | -74* | -27% | -25%
O=C(CN1C(=O)/C(=C\c2cccc(Br)c2)Oc2ccccc21)NCCCN1CCOCC1 | 6.3µM* | -28%[7.34 µM] | -35 | -15%[7.34 µM] | -16%
COc1ccc(NC(=O)C(C)(C)n2cc(NC(=O)c3ccc4ccccc4n3)cn2)cc1 | . | . | 67 | . | .
O=C(NCc1ccc(F)cc1)C1CCN(S(=O)(=O)c2ccc3c(c2)CCCN3C(=O)C2CCC2)CC1 | . | -14% | -21 | -19% | -24%
CCC(=O)N[C@@H]1c2ccccc2C2(CCN(Cc3[nH]c4c(Cl)cccc4c3C)CC2)[C@H]1OC | . | -7% | . | -9% | -13%
Cc1cc(Nc2ccccc2)nn1C(=O)c1ccccc1 | ? | -21% | -23 | -18% | .
CCn1c2ccccc2c2cc(NC(=O)CSc3nnc(-c4cccc(OC)c4)n3N)ccc21 | 8.9µM* | . | -32 | . | -27%
COc1cccc(C(=O)/C=C/c2ccc(OCC#N)c(OC)c2)c1 | ? | ? | -100* | ? | ?
Cc1ccccc1C(=O)NC1(C(F)(F)F)N=C(c2ccccc2)N(C2CCCCC2)C1=O (configuration not stated) | . | -6% | -102* | -2% | ?
CCCOc1ccc(C(=O)CCC(=O)OCC(=O)N(CC)c2c(N)n(Cc3ccccc3)c(=O)[nH]c2=O)cc1 | 12% | . | 30 | . | 23%
CCOC(=O)Cc1n[nH]c(=O)c2ccccc12 | -9% | -10% | -26 | 6% | -6%
CN(N=Cc1ccccc1O)C(=O)c1ccccc1N | . | . | -13 | . | .
CCN1CCc2c(OCC(=O)N3CCc4ccccc43)cccc2C1=O | . | . | -17 | . | .
CN(C)CC1CCC/C(=C\c2ccc(OC(=O)c3ccc(Cl)cc3)cc2)C1=O (configuration not stated) | 11µM* | -21% | -97* | ? | ?
COc1cc(C(O)c2nc(C(=O)NCCN(C)C)cs2)cc(OC)c1OC (configuration not stated) | . | . | 2 | . | .
Cc1cccc(C(=O)NCCc2nc3ccccc3n2CCC(C)C)c1 | . | 2% | -21 | 5% | -27%
O=C(NCc1ccc2c(c1)OCO2)c1cc(-c2ccccc2)c(N2CCOCC2)s1 | 14µM* | . | . | . | -25%
COc1ccc(C(=O)Nc2nc(CC(=O)NCCc3ccccc3)cs2)cc1 | 10µM* | -12% | 34 | -5% | -5%
COc1ccc(Br)cc1C(=O)Nc1cc(C)cc(C)c1 | 5.6µM* | -15% | -37 | -9% | -23%
CCN1CCCC1CNC(=O)c1cnn(-c2ncc3c(n2)-c2ccc(OC)cc2CC3)c1C1CC1 (configuration not stated) | . | i | . | -3% | -8%
CCn1c(SCC(=O)NCc2ccco2)nnc1-c1cccc(N(C)C)c1 | . | -3% | . | -21% | .

Compound activity (PubChem)
